Rows were chosen to be rich in hits. Some 12% of all compounds tested hit in one or more screens of this group.
HP1b binding inh: HP1-beta chromodomain-methylated histone interaction inhibition; P83916; AlphaScreen HP1-beta / biotin-H3K9me3 peptide binding; Potency, µM (doses to about 114 µM), for the others: at the highest dose activity change, negative = inhibition, actives largely listed as inhibitors; 390,000 tested, 0.56% active; note: nearly all actives have a fitted effect of over 70% in size
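AlphaScreen: HP1-beta (50 nM) preformed 30 min with biotin-H3(1-18)K9me3 peptide (50 nM) in PBS pH 7.4, 0.01% Tween-20. Compound added for 30 min at RT, then streptavidin donor/nickel chelate acceptor beads (10 ug/mL) for 30 min.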
G9a block: inhibitors of human histone lysine methyltransferase G9a | Q96KQ7 | G9a H3K9 monomethylation, AlphaScreen, 2 h | Potency, µM (doses to about 102 µM), without a hit: at the highest dose activity, negative = inhibition, usual class: inhibitors | 350,000 tested, 8.8% active; note: % is set by controls: 0 for no effect and ±100 for the full control effect; nearly all actives have a fitted effect of over 75% in size
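AlphaScreen read-out: biotin-H3K9 peptide (500 nM) methylation by 20 nM enzyme with 20 uM SAM, 2 h at room temperature after 15 min compound preincubation; anti-monomethyl H3K9 antibody plus donor/acceptor beads, 10 min dark.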
Sfp inh: Sfp phosphopantetheinyl transferase inhibition; Biochemical Sfp PPTase activity, qHTS; Potency, µM, for the others: largest response in the series, negative = inhibition, usual class: inhibitors; 310,000 tested, 3.5% active; AID 1490;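 note: the enzyme is Sfp with the accession as filed and its product quenches rhodamine fluorescence; 0% = enzyme reaction without inhibitor and -100% = no enzyme wells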
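Reaction rates are the 30-min fluorescence difference (ex 525, em 598 nm) in wells containing 15 nM Sfp, 5 uM rhodamine-CoA and 12.5 uM BHQ-2-YbbR at pH 7.6 with 10 mM MgCl2.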
JMJD2A Tudor: inhibitors of human JMJD2A Tudor domain | O75164 | AlphaScreen JMJD2A-Tudor / H3K4me3 peptide binding | Potency, µM (titrated, usually from 114 µM), for inactives: top-dose activity change, negative = inhibition, actives largely listed as inhibitors | 390,000 tested, 4.4% active | AID 504339; note: % is set by controls: 0 for no effect and ±100 for the full control effect; nearly all actives have a fitted effect of over 50% in size
Target sequence (O75164 whole entry, looked up, the tested form may be a part): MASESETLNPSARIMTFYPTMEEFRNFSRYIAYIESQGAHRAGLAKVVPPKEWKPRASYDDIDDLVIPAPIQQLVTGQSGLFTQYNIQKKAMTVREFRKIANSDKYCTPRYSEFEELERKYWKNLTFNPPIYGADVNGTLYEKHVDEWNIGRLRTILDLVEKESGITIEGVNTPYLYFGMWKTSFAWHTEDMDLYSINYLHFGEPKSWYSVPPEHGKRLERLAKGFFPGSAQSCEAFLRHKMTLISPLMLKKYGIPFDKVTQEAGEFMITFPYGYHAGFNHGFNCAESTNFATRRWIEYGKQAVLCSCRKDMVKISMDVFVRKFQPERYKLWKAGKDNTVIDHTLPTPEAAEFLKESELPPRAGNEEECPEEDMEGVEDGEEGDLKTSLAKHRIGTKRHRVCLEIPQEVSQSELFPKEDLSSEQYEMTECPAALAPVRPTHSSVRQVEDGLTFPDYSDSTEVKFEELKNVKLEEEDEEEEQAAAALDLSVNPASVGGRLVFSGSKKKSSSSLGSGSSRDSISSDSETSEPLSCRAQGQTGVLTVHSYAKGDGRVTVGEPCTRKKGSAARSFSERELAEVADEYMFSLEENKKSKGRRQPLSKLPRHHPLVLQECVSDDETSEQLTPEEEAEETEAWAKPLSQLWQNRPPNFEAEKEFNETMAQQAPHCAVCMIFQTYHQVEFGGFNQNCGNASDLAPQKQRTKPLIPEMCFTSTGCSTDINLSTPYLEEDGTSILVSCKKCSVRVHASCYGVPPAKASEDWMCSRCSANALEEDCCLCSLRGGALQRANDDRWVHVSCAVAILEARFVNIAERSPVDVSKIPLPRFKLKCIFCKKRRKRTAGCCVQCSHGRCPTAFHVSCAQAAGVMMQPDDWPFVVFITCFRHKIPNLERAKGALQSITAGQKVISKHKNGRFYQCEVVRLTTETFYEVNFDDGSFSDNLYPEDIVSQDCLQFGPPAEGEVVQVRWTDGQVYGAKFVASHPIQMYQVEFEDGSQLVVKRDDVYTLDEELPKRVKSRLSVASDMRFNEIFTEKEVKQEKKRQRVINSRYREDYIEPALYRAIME
TDP1 block: TDP1 (human) enzyme inhibition | Potency, µM (titrated, usually from 130 µM), for the others: at the highest dose activity change, negative = inhibition, actives largely listed as inhibitors | 350,000 tested, 0.28% active | recombinant TDP1, AlphaScreen DNA substrate cleavage | AID 485290 | Q9NUW8; note: % is set by controls: 0 for no effect and ±100 for the full control effect; nearly all actives have a fitted effect of over 40% in size
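Tdp1 1 nM final; 15 min RT w/ cpd; substrate 15 nM, 5 min; beads 10 ug/ml, 10 min; AlphaScreen read. Neg ctrl: no enzyme.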
BAZ2B inh: BAZ2B (human) inhibition; AlphaScreen BAZ2B-H3K14Ac peptide displacement; Potency, µM (titrated, usually from 114 µM), without a hit: top-dose activity change, negative = inhibition, actives largely listed as inhibitors; 360,000 tested, 4.4% active; note: % is set by controls: 0 for no effect and ±100 for the full control effect; nearly all actives have a fitted effect of over 60% in size
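Complex of BAZ2B and biotin-H3K14Ac (50 nM apiece) forms over 30 min at RT, then faces library compounds up to 110 uM for another 30 min; AlphaScreen beads added, 20 min dark incubation, luminescence read.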
Starred values were filed as active, the others as inactive; ? = inconclusive; . = no result given; ! = a repeat was not active; [ ] = remark or other dose. Calls come from the whole dose curve; as a rule, active = well fitted curve in the direction sought with a large enough effect; inconclusive = small, poorly fitted or top-dose-only effect, or another doubt; inactive = no such curve, though single readings can be large; an effect the other way counts as inactive or inconclusive. Potency is the fitted concentration of half-maximal effect.

SMILES | HP1b binding inh | G9a block | Sfp inh | JMJD2A Tudor | TDP1 block | BAZ2B inh
Cc1c(NS(=O)(=O)c2cc(C(=O)NCc3cccc(Cl)c3)ccc2Cl)c(=O)n(-c2ccccc2)n1C | 24.4% | . | . | -22.8% | . | .
CCN(CC)c1ccc(S(=O)(=O)N2CCOCC2)cc1NC(=O)CSC(=S)N1CCCC1 | 6.9% | 7.94µM* | 25.1µM* | ? | 5.8% | -23.9%
Cn1cccc1Cc1nnc(SCC(=O)NCc2ccccc2Cl)n1-c1ccc(F)cc1 | -3.1% | 79.4µM* | 3.8% | -35.0% | 7.4% | ?
Cc1cc(Cl)ccc1-n1c(CCC(=O)O)ccc1-c1cccs1 | -14.0% | ? | . | ? | . | 44.7µM*
O=C(O)c1ccc(CNCc2ccccc2F)cc1 | 39.6% | 9.7%[0.501 µM] | 11.1% | -18.9% | 4.9% | 0.9%
O=C1CN(C(=O)COC(=O)/C=C/c2ccc(S(=O)(=O)N3CCOCC3)cc2)c2ccccc2N1 | 32.5% | -37.7% | -1.5% | -3.6% | 1.8% | -13.8%
COc1ccnc(CS(=O)c2nc3cc(C(O)(F)F)ccc3[nH]2)c1OC (centres undefined) | 21.5% | 20µM* | -6.2% | 79.4µM* | . | -0.6%
O=S(=O)(c1ccc(-c2csc(=Nc3ccc(F)cc3)n2CCCCCCO)cc1)N1CCCC1 | ? | 12.6µM* | . | 39.8µM* | 9.7% | ?
CCOc1ccc(-c2cc3c(=O)n(Cc4nc(-c5ccc(OC(C)C)cc5)oc4C)ccn3n2)cc1Cl | 32.7% | -34.5%[59 µM] | . | -15.0% | 0.0% | -0.2%
CC(Oc1ccccc1Cl)C(=O)Nc1ccccc1C(=O)N1CCOCC1 (centres undefined) | 21.1% | -11.2% | 19.6% | -1.4% | 2.6%[56.1 µM] | -12.9%
CCC(C)NCCOCCOc1ccc(C)cc1Br (centres undefined) | ? | ? | -19.4% | 2.51µM* | -9.8% | 56.2µM*
COc1ccc(/C=N/NC(=O)CC(=O)N/N=C/c2ccc(OC)cc2)cc1 | 29.2% | 3.1% | 16.6% | -24.3% | 0.0% | -10.9%
O=C(O)/C=C/C(=O)Nc1ccc(Oc2ncnc3cc(Cl)ccc23)nc1 | -6.4% | ? | 79.4µM* | -20.3% | . | -10.4%
CN(C)c1ncc2nc(-c3ccccc3)c(=O)n(Cc3ccc(F)cc3)c2n1 | . | 1.7%[0.501 µM] | 10.9% | . | . | .
O=C(NCCCCCCNC(=O)c1ccncc1)c1ccncc1 | 25.9% | . | -0.8% | -8.3% | . | 12.5%
O=C(CN1C(=O)/C(=C2\SC(=S)N(C3CCS(=O)(=O)C3)C2=O)c2ccccc21)Nc1ccc(F)cc1 (centres undefined) | -23.9% | 20µM* | -23.7% | -17.1% | 2.6% | -19.8%
Cc1ccc(NC2=C(C(=O)c3ccccc3)N(C)S(=O)(=O)c3ccccc32)cc1 | ? | 22.8%[0.501 µM] | -2.5% | ? | 10.4% | 25.1µM*
COC(=O)c1cc(OC)c(OC)cc1NC(=S)Nc1cccc(C(C)=O)c1 | 5.1% | 10µM* | -16.2% | 22.4µM* | -8.2% | 4.7%
CCOC1=C/C(=C/c2c(N)n3nc(S(=O)(=O)CC)sc3nc2=O)C=CC1=O | 5.4% | 35.5µM* | -6.1% | -19.1% | 2.5% | -27.8%
CCOc1cc(/C=C2\C(=O)N(c3cccc(C(F)(F)F)c3)C(=O)c3ccccc32)ccc1O | ? | ? | -2.9% | ? | 2.6% | ?
CCOc1ccc(NCc2cccn2-c2nnc(N3CCC(C(=O)NCCCN4CCCCC4C)CC3)s2)cc1 (centres undefined) | -15.3%[57 µM] | 50.1µM* | 9.8% | 39.8µM* | 15.3% | ?
Cc1ccc(N(CC(=O)Nc2c(C)cccc2C)S(C)(=O)=O)cc1 | 46.5% | 4.7% | 14.0% | -10.8% | . | -0.2%
CCc1cccc(OCCCCN(CC)CC)c1 | -38.0% | -8.9%[12.7 µM] | -17.3% | 3.55µM* | -2.0% | ?
O=C(CNC(=O)c1nn(Cc2ccccc2)c(=O)c2ccccc12)Nc1ccc(F)c(F)c1F | 13.7%[57 µM] | . | . | -12.4% | 0.7% | .
O=C(CNC(=O)N1CC(=O)Nc2ccccc21)NCc1ccc(Cl)cc1 | 17.8% | . | 5.6% | -17.9% | 0.3% | 79.4µM*
SMILES | HP1b binding inh | G9a block | Sfp inh | JMJD2A Tudor | TDP1 block | BAZ2B inh
O=C1C2C3C=CC(C3=C(c3ccccc3)c3ccccc3)C2C(=O)N1Cc1ccccc1 (centres undefined) | 24.7% | 39.8µM* | 50.1µM* | -17.9% | -9.8% | -8.3%
CCOC(=O)C1(C)/C(=N/Nc2ccccc2)C(=O)C(=O)N1c1ccccc1 (centres undefined) | 39.8µM* | 8.91µM* | 13.6% | 31.6µM* | 4.7% | ?
CC(C)n1cnc2c(NCc3ccccc3)cc(N[C@H](C)CO)cc21 | ? | . | . | 56.2µM* | 11.1% | .
C=CC1=C2C=C(C3CC3)N(CCCCO)C=C2C(=O)C(C)(OC(=O)c2ccco2)C1=O (centres undefined) | . | . | 9.7% | . | -2.6%[12.3 µM] | .
Cc1ccc(OCc2nc3ccccc3n2CCOc2ccc(Cl)cc2)cc1 | 55.6% | 25.1%[59 µM] | . | -1.7% | -2.5% | 13.7%
COc1ccc(N2CC(C(=O)Nc3nnc(SCC(=O)NCC4CCCO4)s3)CC2=O)cc1 (centres undefined) | 4.3% | . | . | 35.5µM* | . | .
CC(C)(C)Cc1cc(N)on1 | 23.2% | 17.2%[59 µM] | 10.8% | -8.5% | 4.2% | -6.2%
C/C(=N\NC(=S)Nc1ccc(C(C)C)cc1)c1ccc2c(c1)OCO2 | -20.3% | ? | -0.5% | -29.3% | 8.2% | ?
O=C(CCC1CCCN(C(=O)C2=CCCC2)C1)N1CCN(c2ccccn2)CC1 (centres undefined) | 18.2%[57 µM] | -62.8% | 11.2% | -5.9% | 5.6% | -11.3%
CN1CCN(c2ncnc3c2c(-c2ccccc2)cn3-c2ccc(F)cc2)CC1 | -16.5% | 44.7µM* | -11.7% | ? | 4.9% | ?
O=[N+]([O-])c1ccc(Cl)c(/C=N/N2CCN(Cc3ccccc3)CC2)c1 | 28.6% | 39.8µM* | 5.5% | 5.3% | 11.5% | 10µM*
O=C(CSc1nnc(-c2cccc(S(=O)(=O)N3CCCC3)c2)n1-c1ccccc1)Nc1ccc(C(=O)O)cc1 | 7.6% | ? | -7.2% | ? | 79.4µM* | 50.1µM*
Clc1ccc(C=NN2CCCCCC2)c(Cl)c1 | 4.6% | . | . | ? | . | .
Cc1cc(CN2CCCC(CNC(=O)c3ccc(F)cc3)C2)cc(C)c1O (centres undefined) | 33.7% | 79.4µM* | 3.2% | -14.8% | 4.8% | -12.4%
O=C(NNC(=O)C12CC3CC(CC(C3)C1)C2)c1ccncc1 | 14.0% | 39.8µM* | -7.1% | 6.3% | . | -9.8%
CCCCC(=O)N(Cc1ccc2c(c1)OCO2)Cc1nc2ccccc2c(=O)[nH]1 | -14.7% | -6.2% | -11.8% | 31.6µM* | 4.8% | -33.4%
N#CC(c1ccccc1)c1cnccn1 (centres undefined) | 73.3% | 13.8%[2.33 µM] | . | -4.9% | 0.0% | 11.5%
CC(=O)c1c(C)nn(CC(=O)NC2CCCN(Cc3ccc(CC(C)C)cc3)C2)c1C (centres undefined) | 8.7% | -4.7%[0.501 µM] | -3.2% | -10.9% | 2.0% | -12.6%
O=C(CSc1nnc(-c2ccncc2)n1-c1ccccc1)Nc1ccc(Br)cc1 | 4.4% | -7.0%[59 µM] | . | 10.6% | 0.0% | 3.0%
Cc1ccnc(N2CCCC(C(=O)Nc3cccc(C)c3C)C2)n1 (centres undefined) | 29.4% | 9.2% | 10.2% | 5.8% | . | -15.5%

Screening data: PubChem, National Center for Advancing Translational Sciences (NCATS)
